According to PubChem BioAssay (NCI):
Values joined by “and” are separate entries in the source; they are usually repeats but may differ in a detail not shown here. Identical values can stand only once. Compounds without any hit were thinned out: in the full panel of roughly 83,000, 20% have a hit.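 Results are percent growth after 48 hours of single-concentration exposure. 100 means growth as in untreated cells, lower positive values show inhibition; negative values down to -100 show cell death.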 Active and inactive are the calls of the source. Rule for the calls: active = growth percent below 10; inactive = the rest.

What was measured:
Assay in all cases: NCI-60 one-dose screen, 48 h (100 = growth as untreated, 0 = no growth, -100 = all killed)
Details in all cases: 10 µM unless noted
[1] = tested on: DU-145 prostate
[2] = tested on: K-562 leukemia
[3] = tested on: MALME-3M melanoma
[4] = tested on: MDA-MB-231 breast
[5] = tested on: RXF 393 renal
[6] = tested on: SF-268 CNS
[7] = tested on: SF-295 CNS
[8] = tested on: SF-539 CNS
[9] = tested on: UACC-257 melanoma
[10] = tested on: M14 melanoma

SMILES | growth [1] | growth [2] | growth [3] | growth [4] | growth [5] | growth [6] | growth [7] | growth [8] | growth [9] | growth [10]
CCCCCCCCCC(=O)NC(C)(C)C(=O)N1CCC[C@H]1C(=O)N[C@@H](CC(C)C)C(=O)N[C@@](C)(CC)C(=O)N[C@@H](CCC(N)=O)C(=O)N[C@H](CCC(N)=O)C(=O)NC(C)(C)C(=O)NC(C)(C)C(=O)N[C@@H](CCC(N)=O)C(=O)N[C@H](CC(C)C)C(=O)N[C@H](CO)CC(C)C | -97.6% (active) and -52.1% (active) | -81.3% (active) and 23% (inactive) | -91.4% (active) and -84.4% (active) | -92.8% (active) and -95.8% (active) | -92.3% (active) and -46.4% (active) | -68.6% (active) and -46.2% (active) | -92.1% (active) and -84.6% (active) | -97.7% (active) and -99% (active) | -95% (active) and -74% (active) | -77.5% (active) and -65.7% (active)
NS(=O)(=O)c1nnc(/N=C/c2c(O)[nH]c3ccccc23)s1 | 114% (inactive) | 110% (inactive) | 109% (inactive) | 92.3% (inactive) | 118% (inactive) | 102% (inactive) | 99.2% (inactive) | 96.3% (inactive) | 107% (inactive) | 94% (inactive)
O=C(O)c1ccc(-n2c(=O)n(-c3cccc(C(F)(F)F)c3)c(=O)c3cc(-c4ccc(F)cc4F)ccc32)cc1 | 25.9% (inactive) | 5.71% (active) | -12.8% (active) | -25.8% (active) | -1.85% (active) | 22.1% (inactive) | -12.6% (active) | 17.8% (inactive) | -1.96% (active) | 18.6% (inactive)
CN1CC[C@@H]2[C@@]3(C)CC[C@H](O)C(C)(C)[C@@H]3CC[C@@]2(C)[C@]2(C)CC[C@@]3(CO)CCC(C)(C)C[C@@H]3C12 (stereo not given in full) | 103% (inactive) | 21.5% (inactive) | 84.3% (inactive) | 85% (inactive) | 77.2% (inactive) | 96.7% (inactive) | 104% (inactive) | 74.9% (inactive) | 49.1% (inactive) | 58.6% (inactive)
O=C(COc1ccc(/C=C2\C(=O)Nc3ccc(Cl)cc32)cc1)Nc1ccc(Cl)cc1 | 53.7% (inactive) | 28.2% (inactive) | 81.2% (inactive) | 76.6% (inactive) | 75.4% (inactive) | 51.1% (inactive) | 59.2% (inactive) | 75.3% (inactive) | 82.5% (inactive) | 7.47% (active)
C#Cc1nc(/C=C\CCCCCCC(=O)NO)cs1 | 39.2% (inactive) | 14.7% (inactive) | -19.8% (active) | -11.8% (active) | -4.23% (active) | 79.4% (inactive) | 65.3% (inactive) | -81.3% (active) | 38.2% (inactive) | 61.6% (inactive)
CN1CCN(c2ccc(Nc3nc(NCCNC(=O)c4ccc(F)cc4)c4sccc4n3)cc2)CC1 | 87.8% (inactive) | 19.8% (inactive) | -54.2% (active) | 59.4% (inactive) | 14.1% (inactive) | 73.8% (inactive) | 61% (inactive) | -64.7% (active) | 0.258% (active) | -10.1% (active)
CC(=O)Nc1ccccc1-c1nc2ccccc2s1 | 110% (inactive) | 113% (inactive) | 106% (inactive) | 99.2% (inactive) | 103% (inactive) | 101% (inactive) | 103% (inactive) | 100% (inactive) | 107% (inactive) | 103% (inactive)
COc1cc(/C=N\NC(=O)c2ccc3nc(-c4ccc(Br)cc4)[nH]c3c2)cc(OC)c1OC | 65.6% (inactive) | 22.5% (inactive) | 23.4% (inactive) | 101% (inactive) | 9.72% (active) | 51.7% (inactive) | 32.5% (inactive) | 32.6% (inactive) | 33.1% (inactive) | 38.3% (inactive)
CCOC(=O)c1c(NC(=O)c2ccc(C(F)(F)F)cc2)sc2c3c(ccc12)OCN(C)C3 | 21.6% (inactive) | -28.3% (active) | 72.6% (inactive) | 10.9% (inactive) | -70% (active) | 63.6% (inactive) | 66.2% (inactive) | -73.1% (active) | 71.6% (inactive) | 30.1% (inactive)
CC1=C(C)C(=O)C(Nc2ccc(C)cc2)=C(Br)C1=O | 106% (inactive) | -21.3% (active) | 112% (inactive) | 70.1% (inactive) | 97.7% (inactive) | 97.3% (inactive) | 98.1% (inactive) | 100% (inactive) | 93.8% (inactive) | 106% (inactive)
CC1(C)C=Cc2cc(/C(N)=N/C(N)=N/c3nc4ccccc4s3)ccc2O1 | 94.9% (inactive) | 57.6% (inactive) | 104% (inactive) | 77.5% (inactive) | 103% (inactive) | 93.2% (inactive) | 81.6% (inactive) | 97.3% (inactive) | 104% (inactive) | 103% (inactive)
N#C/C(=N\Nc1ccc(F)cc1)C(=O)Nc1cc(-c2ccccc2)nn1-c1ccccc1 | 22.9% (inactive) | 12.8% (inactive) | -17% (active) | -6.26% (active) | -2.63% (active) | 14.5% (inactive) | 2.07% (active) | 8.69% (active) | -13.5% (active) | 18.3% (inactive)
C=C1CCc2nc(SCC(=O)O)ccc2N1 | 110% (inactive) | 98.5% (inactive) | 104% (inactive) | 105% (inactive) | 94.1% (inactive) | 103% (inactive) | 104% (inactive) | 101% (inactive) | 105% (inactive) | 94.8% (inactive)
O=C(CCCCCCNC(=O)C(O)(O)C(F)(F)F)Nc1ncc(-c2ccccc2)s1 | 3.28% (active) | 11.7% (inactive) | 13.6% (inactive) | 15.9% (inactive) | -48.5% (active) | 1.35% (active) | -35.1% (active) | 13.9% (inactive) | 20.8% (inactive) | 14.3% (inactive)
C#CCOc1ccccc1/C=N/Nc1nc(-c2ccc(Cl)cc2)cs1 | 104% (inactive) | 86.2% (inactive) | 97.2% (inactive) | 86.4% (inactive) | 102% (inactive) | 98.9% (inactive) | 109% (inactive) | 89.5% (inactive) | 102% (inactive) | 94% (inactive)
CCOC(=O)c1c(NC(=O)c2cccc(C(F)(F)F)c2)sc2c3c(ccc12)OCN(C)C3 | -16.8% (active) | -64.1% (active) | -53.9% (active) | -95.9% (active) | -91.4% (active) | -57.3% (active) | 44.6% (inactive) | -0.959% (active) | 30.8% (inactive) | -17% (active)
CCCC/C(=C\c1ccc(O)c(O)c1)C(=O)NC(Cc1ccccc1)C(=O)C(=O)NCCc1ccc(OC)cc1 (stereo not given) | 104% (inactive) | 91.5% (inactive) | 101% (inactive) | 92.1% (inactive) | 96% (inactive) | 92% (inactive) | 97.8% (inactive) | 91.6% (inactive) | 100% (inactive) | 95% (inactive)
C[C@]12CC[C@H]3[C@@H](CC=C4C[C@@H](O)CC[C@@]43C)[C@@H]1CC[C@@H]2[C@](C)(O)CCc1cccnc1 | 53.5% (inactive) | 26.4% (inactive) | 47% (inactive) | 77.2% (inactive) | 66.4% (inactive) | 70.7% (inactive) | 45% (inactive) | 66.2% (inactive) | 53.8% (inactive) | 85.6% (inactive)
CCS(=O)(=O)Nc1ccc(C(=O)CC2(O)C(=O)Nc3ccccc32)cc1 (stereo not given) | 109% (inactive) | 93.5% (inactive) | 90.1% (inactive) | 99.6% (inactive) | 115% (inactive) | 97.3% (inactive) | 102% (inactive) | 96.1% (inactive) | 103% (inactive) | 105% (inactive)
Fc1cc(F)cc(NNC(=S)c2ccccc2)c1 | 58% (inactive) | 29.4% (inactive) | 85.3% (inactive) | 66.5% (inactive) | -11% (active) | 55% (inactive) | 52.5% (inactive) | 66.6% (inactive) | 73.8% (inactive) | 30.2% (inactive)
O=C(/C=C/c1ccccc1Cl)Nc1ncc(Cc2cc(Cl)ccc2Cl)s1 | 30.7% (inactive) | 12.9% (inactive) | 39.7% (inactive) | 49.4% (inactive) | 17.2% (inactive) | 43.9% (inactive) | 14.7% (inactive) | 1.2% (active) | 61.5% (inactive) | 18.2% (inactive)
Cc1ccc(NC(=O)Nc2nc3ccc([N+](=O)[O-])cc3s2)cc1 | 17.9% (inactive) | 10.7% (inactive) | -19.2% (active) | 2.83% (active) | -12.1% (active) | 10.8% (inactive) | 0.916% (active) | 14% (inactive) | -12.5% (active) | 7.25% (active)
CC(Nc1ncnc2ccc(-c3cnc4cnccn34)cc12)c1ccccc1 (stereo not given) | 37.4% (inactive) | 48.3% (inactive) | 58% (inactive) | 64.3% (inactive) | 46.6% (inactive) | 67.7% (inactive) | 50.5% (inactive) | 66% (inactive) | 75.4% (inactive) | 77.8% (inactive)
C#CCN(C)CCCOc1ccc(NCc2ccc(C(=O)NO)cc2)cc1Cl | 25.7% (inactive) | 15.5% (inactive) | 16.9% (inactive) | 35.8% (inactive) | -3.35% (active) | 30.3% (inactive) | 0.985% (active) | 23.9% (inactive) | 10.3% (inactive) | 29% (inactive)
Cc1ccccc1N1CCN(C2=C(Cl)C(=O)c3ncccc3C2=O)CC1 | 20.3% (inactive) | 7.01% (active) | -14.5% (active) | 88.3% (inactive) | -10.9% (active) | 80.2% (inactive) | 86.8% (inactive) | 78.9% (inactive) | 21.7% (inactive) | 36.2% (inactive)
